Test results published in PubChem BioAssay (NCATS).
Values without a mark were called inactive. Records with an inconclusive call do not appear. A call without a number means that no potency is given here. Calls of active or inactive are those of the source. Calls follow the shape of the dose curve; as a rule, active = well fitted curve in the direction sought with a large enough effect; inconclusive = small, poorly fitted or top-dose-only effect, or another doubt; inactive = no such curve, though single readings can be large; an effect the other way counts as inactive or inconclusive. Where a SMILES comes first, the peptide text is derived from it. [ ]: non-standard residue; d: D form. ξ: configuration not given here. ξPhe(βξ-Me) = CC(c1ccccc1)C(N)C(=O)O; GABA = NCCCC(=O)O

What was measured:
[1] = target: Glutathione peroxidase 1 (Homo sapiens) (UniProt P07203); experiment: Primary qHTS Assay for Inhibitors of Recombinant Selenoprotein Glutathione Peroxidase 1 (GPX1) (AID 1845191); also: nearly all actives have a fitted effect of over 65% in size
Sequence of Glutathione peroxidase 1 (Homo sapiens) (P07203 whole entry, looked up): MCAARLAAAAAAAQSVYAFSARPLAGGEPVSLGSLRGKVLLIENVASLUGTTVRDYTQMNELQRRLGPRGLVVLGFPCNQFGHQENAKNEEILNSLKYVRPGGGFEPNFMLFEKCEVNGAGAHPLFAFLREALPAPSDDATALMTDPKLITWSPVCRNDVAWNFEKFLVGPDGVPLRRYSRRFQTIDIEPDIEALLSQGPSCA
Outline: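 GR-coupled assay: compounds preincubated 30 min at room temperature with GPX1, then reaction started with CHP; final 10 nM GPX1, 1 mM GSH, 0.5 mM CHP, 0.5 mM NADPH, 100 nM GR, 0.01% BSA, pH 7.5 Tris buffer. NADPH fluorescence (340/450 nm) read at 0 and 15 min.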

[2] = target: Phospholipid hydroperoxide glutathione peroxidase GPX4 (Homo sapiens) (UniProt P36969); experiment: Primary qHTS Assay for Inhibitors of Recombinant Selenoprotein Glutathione Peroxidase 4 (GPX4) (AID 1845192); also: nearly all actives have a fitted effect of over 65% in size; as to activity change, negative = inhibition: series mostly up to about 50 µM
Sequence of Phospholipid hydroperoxide glutathione peroxidase GPX4 (Homo sapiens) (P36969 whole entry, looked up): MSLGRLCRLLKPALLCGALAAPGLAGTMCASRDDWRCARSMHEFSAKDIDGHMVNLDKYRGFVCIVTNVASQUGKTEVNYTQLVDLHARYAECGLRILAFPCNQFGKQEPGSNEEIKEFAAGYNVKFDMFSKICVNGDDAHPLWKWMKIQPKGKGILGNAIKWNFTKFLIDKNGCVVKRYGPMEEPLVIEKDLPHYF
Outline: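 GR-coupled assay: recombinant GPX4 preincubated 30 min with compound at room temperature; final 200 nM GPX4, 1 mM GSH, 0.5 mM cumene hydroperoxide, 0.5 mM NADPH, 100 nM GR, 0.01% BSA, pH 7.5 Tris. NADPH fluorescence (340/450 nm) read at 0 and 15 min.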

[3] = target: Luciferin 4-monooxygenase (Photinus pyralis) (UniProt P08659); experiment: Primary firefly luciferase (FLuc) qHTS assay for identification of artifact compounds. (AID 1845220); also: nearly all actives have a fitted effect of over 60% in size; as to activity change, negative = inhibition: series mostly up to about 54 µM
Outline: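 D-luciferin and ATP (10 uM each, final) in Tris acetate buffer pH 7.6 were incubated with compounds for 15 min at room temperature. The reaction was started with 10 nM Photinus pyralis luciferase and luminescence read after 5 min. Percent inhibition was fitted to a 4-parameter Hill equation.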

[4] = Primary fluorescence-based thiol-reactive (MSTI) qHTS assay for identification of artifact compounds. (AID 1845221); also: nearly all actives have a fitted effect of over 65% in size; also: potency is read from the fitted curve at half-maximal effect;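 as to activity change, negative = thiol reactive: series mostly up to about 54 µM; thiol-reactive compounds lower the probe fluorescence signal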
Outline: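 Curve-fitted percent inhibition (4-parameter Hill) derived from fluorescence, Ex 525/Em 598 nm, scaled with Acetyl-MSTI and MSTI; 1 h incubation at room temperature.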

[5] = test system: Nanoluciferase (engineered Oplophorus gracilirostris luciferase); experiment: Primary Nanoluciferase (NLuc) qHTS assay for identification of artifact compounds. (AID 1845222); also: series mostly up to about 54 µM
Outline: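 Diluted conditioned medium from NLuc-expressing S16 cells treated with compounds for 15 min at room temperature, then Nano-Glo substrate added; luminescence read after 5 min. Percent inhibition versus no-enzyme and DMSO controls fitted to 4-parameter Hill equation.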

[6] = Primary redox qHTS assay for identification of artifact compounds. (AID 1845223)
Outline: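 Amplex Red (25 uM) and HRP (250 mU/mL) in HBSS, with compounds for 15 min, then 250 uM DTT for 30 min, room temperature, dark. Fluorescence 525/598 nm read; normalized to DMSO and 10 uM DA3003; Hill fit.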

SMILES	Potency [1]	Potency [2]	Potency [3]	Potency [4]	Potency [5]	Potency [6]	outcome [1]	activity change, negative = inhibition [2]	outcome [3]	activity change, negative = thiol reactive [4]	activity, negative = inhibition [5]	redox activity (% of DA3003) [6]
C=C1C(=O)OC2CC3(C)C(CC12)C(C)=CC(O)C3OC(C)=O (centres undefined)	inactive	inactive	inactive	5.85 µM (active)	inactive	inactive	–	–	–	–	–	–
CN1CCC(Nc2nc(Nc3ccc(Oc4ccccc4)cc3)c3c(=O)[nH]cc(Br)c3n2)CC1	inactive	inactive	inactive	inactive	inactive	inactive	–	–	–	–	–	–
C=C[C@]1(C)C=C2CCC3C(C)(CCC[C@@]3(C)C(=O)O)C2CC1 (some centres undefined)	inactive	inactive	inactive	inactive	inactive	inactive	–	–	–	–	–	–
C[C@@H]1CCC2C(C)(C)[C@H](O)CC[C@]2(C)[C@@]12Cc1c(O)cc3c(c1O2)CNC3=O (some centres undefined)	inactive	inactive	inactive	inactive	inactive	inactive	–	–	–	–	–	–
C=C[C@H]1[C@H](O[C@@H]2O[C@H](CO)[C@@H](O)[C@H](O)[C@H]2O)OC=C(C(=O)OC)[C@H]1CC(=O)O	inactive	inactive	inactive	inactive	inactive	inactive	–	–	–	–	–	–
CC1CCC2(C(=O)O)CCC3(C)C(=CCC4C5(C)CCC(O)C(C)(CO)C5CCC43C)C2C1(C)O (centres undefined)	inactive	inactive	inactive	inactive	inactive	inactive	–	–	–	–	–	–
CC1NC(=O)CCCNC(=O)C(Cc2c[nH]c3ccccc23)NC(=O)C(C)NC(=O)C(C(C)C)NC(=O)C(C(C)c2ccccc2)NC(=O)C(C(C)C)NC1=O (stereo not drawn) (cyclo([GABA]AV[ξPhe(βξ-Me)]VAW); configuration not given here)	inactive	inactive	inactive	inactive	inactive	inactive	–	–	–	–	–	–
CCOc1cc2ncc(C#N)c(Nc3ccc(F)c(Cl)c3)c2cc1NC(=O)/C=C/CN(C)C	inactive	inactive	inactive	inactive	inactive	inactive	–	–	–	–	–	–
Cc1cc(O)c(-c2ccc([C@@H](C)CN(C)C)cc2)c2c1[nH]c(=O)c1sccc12	inactive	inactive	inactive	inactive	inactive	inactive	–	–	–	–	–	–
Cc1[nH]c2ccccc2c1C1=C(NCCc2ccc(F)cc2)C(=O)N(C)C1=O	inactive	inactive	inactive	1.5 µM (active)	inactive	inactive	–	–	–	–	–	–
COc1c(Nc2ncc(Cl)c(N[C@H]3[C@@H](C(N)=O)[C@@H]4C=C[C@H]3C4)n2)ccc2c1CC[C@@H](N1CCOCC1)CC2	inactive	inactive	inactive	inactive	inactive	inactive	–	–	–	–	–	–
CC(=O)O[C@H]1CC[C@H](C)[C@@]2(C)[C@H](OC(C)=O)c3c(C)coc3C(=O)[C@H]12	inactive	inactive	inactive	inactive	inactive	inactive	–	–	–	–	–	–
NC[C@@](O)(c1ccc(Cl)cc1)c1ccc(-c2cn[nH]c2)cc1	inactive	inactive	inactive	inactive	inactive	inactive	–	–	–	–	–	–
C[C@@H]1CC[C@]2(C(=O)O[C@@H]3O[C@H](CO)[C@@H](O)[C@H](O)[C@H]3O)CC[C@]3(C)C(=CCC4[C@@]5(C)C[C@@H](O)[C@H](O)[C@](C)(C(=O)O)C5CC[C@]43C)[C@@H]2[C@]1(C)O (some centres undefined)	inactive	inactive	inactive	inactive	inactive	inactive	–	–	–	–	–	–
Cn1cc(-c2ccc3nnc(Sc4ccc5nn(C)cc5c4)n3n2)cn1	inactive	inactive	inactive	inactive	inactive	inactive	–	–	–	–	–	–
C[C@@H]1O[C@@H](O[C@H]2[C@H](O[C@H]3[C@H](O[C@H]4CC[C@@]5(C)C(CC[C@]6(C)C5CC=C5[C@@H]7CC(C)(C)CC[C@]7(C(=O)O[C@@H]7O[C@H](CO)[C@@H](O[C@@H]8O[C@@H](C)[C@H](O)[C@@H](O)[C@H]8O)[C@H](O)[C@H]7O)CC[C@]56C)C4(C)C)OC[C@H](O)[C@@H]3O)O[C@H](CO)[C@@H](O)[C@@H]2O)[C@H](O)[C@H](O)[C@H]1O (some centres undefined)	–	–	–	–	–	–	inactive [at 9.52 µM]	0.115% [at 9.73 µM]	inactive [at 11.6 µM]	125% [at 11.5 µM]	4.91% [at 11.6 µM]	19.8% [at 11.5 µM]
O=C(NCc1cccc(O)c1)Nc1nc(-c2ccncc2)cs1	inactive	inactive	inactive	inactive	inactive	inactive	–	–	–	–	–	–
CC/C=C\C/C=C\C/C=C\CCCCCCCC(=O)OCC(O)COC1OC(CO)C(O)C(O)C1O (centres undefined)	inactive	inactive	inactive	inactive	inactive	inactive	–	–	–	–	–	–
CC(=O)O[C@@H]1C[C@H](O)[C@@]23CO[C@H](O)[C@]1(C)C2C[C@@H](O)[C@]1(C)C3C(=O)[C@H](OC(C)=O)[C@@]2(C)[C@H](c3ccoc3)C[C@H]3O[C@]321 (some centres undefined)	inactive	inactive	inactive	inactive	inactive	inactive	–	–	–	–	–	–
